Laboratory results reported in the supplement of paper PMC6555819.

What was measured:
Assay in all cases: PBM binding z-score (relative to random genomic background probes); higher = stronger binding; sequences stand for … in GC…GCGATTGACAGCGTAGAATGAAGG
[1] = tested on: FXR:RXRa (NR concentration 270 nM, RXRa partner concentration 90 nM)
Outline: (§1)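 Binding z-scores were set against random background probes. The data came from custom Agilent 4×180K protein-binding microarrays carrying double-stranded probes with 34-nt variable regions, incubated 1 h with ligand-free nuclear receptor dimers. Partner-specific antibodies detected binding, and scanned fluorescence was regression-normalized.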

[2] = tested on: LXRa:RXRa (NR concentration 270 nM, RXRa partner concentration 90 nM)
Outline: as §1

[3] = tested on: LXRa homodimer (NR concentration 270 nM)
Outline: as §1

[4] = tested on: LXRb:RXRa (NR concentration 270 nM, RXRa partner concentration 90 nM)
Outline: as §1

[5] = tested on: LXRb homodimer (NR concentration 270 nM)
Outline: as §1

[6] = tested on: PPARa:RXRa (NR concentration 270 nM, RXRa partner concentration 90 nM)
Outline: as §1

[7] = tested on: PPARg:RXRa (NR concentration 180 nM, RXRa partner concentration 90 nM)
Outline: as §1

[8] = tested on: PPARg:RXRa 270nM:90nM, anti-RXR (NR concentration 270 nM, RXRa partner concentration 90 nM)
Outline: as §1

[9] = tested on: PPARg:RXRa 30nM:10nM, anti-RXR (NR concentration 30 nM, RXRa partner concentration 10 nM)
Outline: as §1

[10] = tested on: PPARg:RXRa 90nM:30nM, anti-RXR (NR concentration 90 nM, RXRa partner concentration 30 nM)
Outline: as §1

[11] = tested on: PPARg:RXRa DBDmut IVT, anti-RXR (DBD mutation: RXRa K156A/R161A, NR concentration 270 nM, RXRa partner concentration 90 nM)
Outline: as §1

[12] = tested on: PPARg:RXRa IVT, anti-PPARg (NR concentration 270 nM, RXRa partner concentration 90 nM)
Outline: as §1

[13] = tested on: PPARg DBDmut:RXRa IVT, anti-PPARg (DBD mutation: PPARg1 K132A/R137A, NR concentration 270 nM, RXRa partner concentration 90 nM)
Outline: as §1

[14] = tested on: PPARg DBDmut IVT, anti-PPARg (DBD mutation: PPARg1 K132A/R137A, NR concentration 270 nM)
Outline: as §1

[15] = tested on: PPARg homodimer (NR concentration 180 nM)
Outline: as §1

[16] = tested on: PXR:RXRa (NR concentration 270 nM, RXRa partner concentration 90 nM)
Outline: as §1

[17] = tested on: PXR homodimer (NR concentration 270 nM)
Outline: as §1

[18] = tested on: RARa:RXR (NR concentration 270 nM, RXRa partner concentration 90 nM)
Outline: as §1

[19] = tested on: RARa homodimer (NR concentration 270 nM)
Outline: as §1

[20] = tested on: RARb:RXRa (NR concentration 270 nM, RXRa partner concentration 90 nM)
Outline: as §1

Row | Sequence | PBM binding z-score [1] | PBM binding z-score [2] | PBM binding z-score [3] | PBM binding z-score [4] | PBM binding z-score [5] | PBM binding z-score [6] | PBM binding z-score [7] | PBM binding z-score [8] | PBM binding z-score [9] | PBM binding z-score [10] | PBM binding z-score [11] | PBM binding z-score [12] | PBM binding z-score [13] | PBM binding z-score [14] | PBM binding z-score [15] | PBM binding z-score [16] | PBM binding z-score [17] | PBM binding z-score [18] | PBM binding z-score [19] | PBM binding z-score [20]
1 | CCTGCAAGGTCATGGTCAGCTAATCTACAGTATG | 6.95 | 5.02 | 0.64 | 4.16 | 0.00573 | 5.68 | 4.66 | 5.14 | 2.07 | 3.51 | 2.84 | 3.3 | 1.03 | 1.64 | 3.29 | 4.62 | 0.377 | 5.57 | 1.03 | 5.04
2 | ACGAGCAGGCCAAGTTTGGGTCACTCAAACAAAG | 0.0598 | -0.0138 | -0.363 | 0.536 | -0.887 | 1.33 | -0.00564 | 0.0624 | -0.543 | -0.429 | -0.114 | 0.246 | -0.842 | -0.922 | 0.235 | 0.69 | -0.152 | 1.46 | -0.613 | 1.54
3 | GATACAGGGTCAGCTAGAGGCCAGAGGATGGAAA | 4.5 | 3.02 | -0.423 | 2.39 | -0.64 | 4.54 | 3.7 | 3.5 | 1.02 | 2.16 | 1.05 | 2.27 | 0.0573 | -0.276 | 2.33 | 3.12 | -0.127 | 4.59 | 0.2 | 4.17
4 | CCAAGTAGGTTATGGGGCATTCAGGCAACGGTGA | 0.142 | 0.353 | -0.344 | 0.363 | -0.655 | 2.93 | 5.23 | 5.69 | 4.33 | 5.84 | 5.49 | 4.96 | 0.251 | 0.296 | 1.18 | -0.156 | -0.101 | 0.207 | 0.919 | 1.05
